# Measured values published in PubChem BioAssay AID2501 (Southern Research Specialized Biocontainment Screening …, 2010).
# The campaign covered roughly 2,200 compounds. About 1,200 (55%) were called active. Cut-off not given; nearly all actives show IC50 up to about 92 µM. So high a share suggests a set chosen from earlier hits. Some of the results follow.
# Assay: counter assay for TAg ATPase ADP read-out – biochemical, ADP-Hunter, fluorescence, counter-screen (AID 2501);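 further: purified T antigen ATPase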;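 on inhibition: 0% = enzyme with vehicle and 100% = reference inhibitor wells; higher means more inhibition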
# Details: series mostly up to 100 µM; inhibition: at the top concentration
Compound,inhibition,IC50
COc1ccc(NC2CCCN(C(=O)CCn3cccn3)C2)cc1 (stereo not drawn),–,5.33 µM (active)
COc1cc(/C=C2\SC(N)=NC2=O)ccc1O,–,4.85 µM (active)
CCCCCCN=C(C)c1ccccc1O,-32.1% (inactive),–
COc1cc(/C=N/NC(=O)C(=O)NCC2CCCO2)ccc1O (stereo not drawn),–,4.13 µM (active)
COc1cc(/C=N/NC(=O)C(=O)NCc2ccco2)ccc1O,–,5.14 µM (active)
O=[N+]([O-])c1c(Nc2ccc(O)cc2)cc(Cl)c2nonc12,–,26.9 µM (active)
COc1cc(/C=N\NC(=O)C2CC3C=CC2C3)ccc1O (stereo not drawn),–,7.58 µM (active)
CCOc1ccc(CCNC(=O)c2cc(-c3ccccc3)c(N3CCOCC3)s2)cc1OCC,5.68% (inactive),–
Cc1cc(O)ccc1N/C=C1\CCCC1=O,–,10.2 µM (active)
Cc1cc(=O)[nH]c2ccc(S(=O)(=O)Nc3ccc(O)cc3)cc12,–,7.34 µM (active)
N#C/C(=C\c1ccc(O)c(O)c1)C(=O)Nc1cccc2ncccc12,–,4.88 µM (active)
O=C1CCN(Cc2ccc(O)cc2)CCN1[C@H](CO)Cc1ccccc1,-10.6% (inactive),–
COc1ccc(Nc2ccc(Cl)cc2)c(C(=O)O)c1,–,9.23 µM (active)
CNC(=S)N1CCN(c2ccc(OC)cc2)CC1,–,8.87 µM (active)
Cc1nc2cc(-c3ccsc3-n3c(C)ccc3C)[nH]n2c(=O)c1Cl,-94.4% (inactive),–
O=C(COc1ccc2ccccc2c1)Nc1ccc(Cc2ccncc2)cc1,-35.1% (inactive),–
CC(C)C(C(=O)O)N1C(=O)/C(=C/C=C/c2ccco2)SC1=S (stereo not drawn),-26.3% (inactive),–
O=C1CCCC(O)=C1C=Nc1ccc(O)cc1,–,4.6 µM (active)
COc1cc(/C=N/N2C(=O)CSC2=S)cc(Br)c1O,–,13.3 µM (active)
CCOC(=O)CNc1c(-c2ccc(O)cc2)nc2ccccn12,–,4.76 µM (active)
Cc1csc(N/N=C/c2ccc(O)c([N+](=O)[O-])c2)n1,–,13.2 µM (active)
O=C(OCCc1ccccc1)c1cc(O)c(O)c(O)c1,–,29.2 µM (active)
O=C([C@H](Cc1ccccc1)NS(=O)(=O)c1ccc(Cl)cc1)N1CC[C@@]2(O)CCCC[C@H]2C1,–,18.9 µM (active)
Cc1cc(C)c2c(=O)n(CC(=O)NCCCN3CCN(c4ccccc4F)CC3)sc2n1,8.21% (inactive),–
COc1cc(SC#N)ccc1N=Cc1c(C)[nH]n(-c2ccc(C)cc2)c1=O,6.95% (inactive),–

Compound,inhibition,IC50
COc1cc(/C=C2\SC(=S)N(NC(=O)c3cccnc3)C2=O)ccc1O,–,6.17 µM (active)
CN1CCN(S(=O)(=O)c2ccc(N3CCN(c4ccc(O)cc4)CC3)c([N+](=O)[O-])c2)CC1,–,4.03 µM (active)
CCOC(=O)C1CCN(C(=O)COC(=O)CSc2ccc([N+](=O)[O-])cc2)CC1,-18.3% (inactive),–
COc1ccc(C2=CC3=C(Br)C(=O)C(C)(OC(=O)c4ccc(Cl)nc4)C(=O)C3=CO2)cc1 (stereo not drawn),-12.6% (inactive),–
CCOc1cc(CNc2ccc(N3CCN(C(C)=O)CC3)cc2)cc(Br)c1OC,–,5.42 µM (active)
CC(=O)N1c2c(cc(Br)cc2S(=O)(=O)N2CCCCC2)CC1C (stereo not drawn),17.1% (inactive),–
Cc1coc2c(O)cc3c(c12)OC1(N2CCCCC2)C(=O)NCCCC31 (stereo not drawn),-156% (inactive),–
ClCC1=Nc2cccc3cccc(c23)N1,–,4.21 µM (active)
Cc1cccc(N=Nc2c(C)[nH]n(-c3ccccc3)c2=O)c1,3.15% (inactive),–
O=c1cc(-c2ccc(O)cc2)oc2c(C3OCC(O)C(O)C3O)c(O)c(C3OC(CO)C(O)C(O)C3O)c(O)c12 (stereo not drawn),–,17.3 µM (active)
O=C(NC(=S)N1CCN(c2ccc(O)cc2)CC1)c1cccs1,–,5.56 µM (active)
Cc1cccc(/C(N)=N/OC(=O)N2c3ccccc3Sc3ccccc32)c1,–,79.6 µM (active)
N=c1c2c(ncn1CCCO)Oc1ccc3ccccc3c1C2c1ccccc1 (stereo not drawn),-10.2% (inactive),–
NN/C(=C\[N+](=O)[O-])Nc1ccc(Cl)cc1,-17% (inactive),–
Cc1ccc(S(=O)(=O)/N=C(/Sc2ccccc2C(=O)O)c2ccccc2)cc1,-7.39% (inactive),–
Oc1ccc(O)cc1,–,7.46 µM (active)
COc1ccc(CCN(C)Cc2nc(Cc3ccc(OC)c(OC)c3)no2)cc1OC,-9.84% (inactive),–
COc1cc(/C=N/N=C(\N)c2nonc2N)ccc1O,–,4.89 µM (active)
Cc1ccc(CNc2ccc(N3CCOCC3)cc2)cc1,–,3.89 µM (active)
C=C1CC(C(=O)N/N=C/c2ccc(O)cc2)C1,–,5.39 µM (active)
Cc1ccsc1C=Nc1ccc(O)cc1,–,5.76 µM (active)
COc1cccc(NC(=S)Nc2ccc(O)cc2)c1,–,1.13 µM (active)
O=[N+]([O-])c1ccc(N2CCN(c3ccc(O)cc3)CC2)cn1,–,5.49 µM (active)
COc1ccc(C)cc1NC(=O)COC(=O)c1ccc([N+](=O)[O-])o1,1.11% (inactive),–
CC1=C/C(=N\OS(=O)(=O)c2ccccc2)C(C(C)C)=CC1=O,-18.8% (inactive),–

Compound,inhibition,IC50
CC(=O)N(C1=C(Cl)C(=O)c2ccccc2C1=O)c1ccc(C(=O)O)cc1,13.6% [at 50 µM] (inactive),–
COc1ccc(NC(=O)c2c(Cl)cnn2C)c(C)c1,-1.21% (inactive),–
COc1cc(/C=N/NC(=O)c2ccc(Cn3cc([N+](=O)[O-])cn3)o2)cc(Br)c1O,–,8.55 µM (active)
COCCNC(=O)Nc1ccc2nc(-c3ccco3)c(-c3ccco3)nc2c1,19.3% (inactive),–
CN(C)c1ccc(N/C=C/C(=O)C(F)(F)F)cc1,–,8.86 µM (active)
O=C(c1ccc([N+](=O)[O-])cc1)N1CCN(c2cccc3[nH]ccc23)CC1,–,8.91 µM (active)
COc1ccc(CNS(=O)(=O)c2ccc3c(c2)N(C)CCO3)cc1,-38.9% (inactive),–
Nc1nc2ccc(O)cc2s1,–,2.36 µM (active)
O=C1CC(N2CCN(c3ccc(O)cc3)CC2)C(=O)N1Cc1cccs1 (stereo not drawn),–,4.71 µM (active)
S=c1[nH]nc(NCCCN2CCOCC2)s1,–,52.3 µM (active)
CCOc1cc(/C=C2\SC(=NC)N(C)C2=O)cc(Cl)c1OC(C)=O,6.15% (inactive),–
CCOC(=O)c1c(C)n(C)c2ccc(OCC(O)CN(CC)CC)cc12 (stereo not drawn),-25.9% (inactive),–
CC(=O)Nc1ccc(N2CCCCC2)cc1,–,12.1 µM (active)
CCOC(=O)C1=C(O)/C(=C/c2cccc(OC)c2O)N=C1C,–,7.3 µM (active)
COc1ccc(N=Cc2nc(-c3ccccc3)oc2OC(C)=O)cc1,4.59% (inactive),–
CCCCCC(=O)NNC1CC(=O)N(c2cccc(OCC)c2)C1=O (stereo not drawn),-16.1% (inactive),–
COc1cc(C=C2C(=O)c3ccccc3C2=O)ccc1O,–,4.42 µM (active)
Oc1ccc(/C=N/NC(=S)NCC2CCCO2)cc1 (stereo not drawn),–,2.58 µM (active)
O=C(/C=C/c1ccco1)Nc1cccc(C(=O)Nc2ccccc2C(=O)O)c1,-24.9% (inactive),–
COCCN(C(=O)COC(=O)c1cc2c(s1)CCC2)c1c(N)n(Cc2ccccc2)c(=O)[nH]c1=O,4.61% (inactive),–
O=[N+]([O-])c1ccc(-[n+]2ccc3ccccc3c2)c([N+](=O)[O-])c1,-11.3% (inactive),–
Clc1ccccc1CSc1nnc(-c2ccco2)c(-c2ccco2)n1,-26.5% (inactive),–
COc1cc(OC)c(C2CC(=O)N3CN(c4ccc(C)cc4)CSC3=C2C#N)cc1OC (stereo not drawn),–,68 µM (active)
CC(C)OCCCNC1=C(Cl)C(=O)c2ccccc2C1=O,-6.77% (inactive),–
COC(=O)CCC(=O)OC1(C)C(=O)C=C2C=C3CCCN3C=C2C1=O (stereo not drawn),-95% (inactive),–

Compound,inhibition,IC50
Cc1cc2nc3ccc(N(C)C)cc3nc2cc1N,–,90.6 µM (active)
CCCCOC(=O)Nc1ccc(N(C)C)cc1,–,4.65 µM (active)
COc1cc(C(=O)N/N=C(\C)Cn2nc([N+](=O)[O-])cc2C)ccc1O,–,16.1 µM (active)
Oc1ccc(-c2nc(-c3ccc(F)cc3)c(-c3ccncc3)[nH]2)cc1,–,8.21 µM (active)
COc1ccccc1CN1CC(C(=O)NCc2ncccc2C)CCC1=O (stereo not drawn),-1.4% (inactive),–
NC(=O)NCCCC(=O)OCC(=O)c1ccc2ccccc2c1,-5.96% (inactive),–
COc1cc(/C=N/N(C)c2ccccc2)ccc1O,–,8.84 µM (active)
C=CCOc1c(CNc2ccc3[nH]c(=O)[nH]c3c2)cccc1OC,–,3.28 µM (active)
Cc1ccc(S(=O)(=O)N2CCCOC2CNC(=O)C(=O)NCCc2c[nH]c3ccccc23)cc1 (stereo not drawn),18.5% (inactive),–
COCCCNC(=S)N/N=C/c1ccc(O)cc1,–,1.83 µM (active)
Cc1c(NC(=O)COC(=O)COc2ccc(Nc3ccccc3)cc2)c(=O)n(-c2ccccc2)n1C,–,8.78 µM (active)
O=C1NC(=S)S/C1=C\c1ccc(SCc2ccccc2)o1,28.9% (inactive),–
CN=c1scc(C)n1/N=C/c1ccc(O)cc1O,–,3.58 µM (active)
COc1cc(/C=C/C(=O)c2ccc([N+](=O)[O-])o2)ccc1O,–,5.19 µM (active)
COc1ccccc1CN(C(=O)CNC(=O)c1ccco1)C(C(=O)NCC1CCCO1)c1ccc(OC)c(OC)c1 (stereo not drawn),-33.5% (inactive),–
O=C(CCN1C(=O)/C(=C\C=C\c2ccccc2)SC1=S)Nc1ccc(C(=O)O)cc1,-19.9% (inactive),–
CCCC(=O)O[C@]1(C(=O)CO)CC[C@H]2[C@@H]3CCC4=CC(=O)CC[C@]4(C)[C@H]3[C@@H](O)C[C@@]21C,23.6% (inactive),–
O=C(CNC(=O)c1ccccc1)OCc1ccc([N+](=O)[O-])cc1,1.14% (inactive),–
CN(C)c1ccc(NC(=S)NCC2CCCO2)cc1 (stereo not drawn),–,7.16 µM (active)
CCN(C(=O)CN1CCN(c2cccc(Cl)c2)CC1)c1c(N)n(Cc2ccccc2)c(=O)[nH]c1=O,-12.3% (inactive),–
O=C(/C=C/c1ccc(O)c(O)c1)c1ccccc1O,–,6.57 µM (active)
N#Cc1c(NC(=O)CCC(=O)O)sc2c1CCCC2,6.51% [at 50 µM] (inactive),–
Cc1c(C(=O)Oc2ccc(-c3cnc4ccccc4n3)cc2)cccc1[N+](=O)[O-],-11.1% (inactive),–
